The record followed here is PubChem BioAssay (NCI).

Holding throughout (experiment): NCI-60 one-dose screen, 48 h (100 = growth as untreated, 0 = no growth, -100 = all killed)
What all share (settings): 10 µM unless noted

Test [1] concerns NCI-H23 lung.
Test [2] concerns NCI-H226 lung.
Test [3] deals with NCI-H322M lung.
In test [4] the test system is NCI-H460 lung.
Test [5] has as its system HOP-92 NSCLC.
Test [6] concerns NCI-H522 lung.
For test [7], the system named is A549/ATCC NSCLC.
Test [8] deals with 786-0 renal.
For test [9], the system named is COLO 205 colon.
Test [10] has as its system DU-145 prostate.
The test system of test [11] is K-562 leukemia.
Test [12] has as its system MALME-3M melanoma.
For test [13], the system named is MDA-MB-231 breast.
The test system of test [14] is RXF 393 renal.
The test system of test [15] is SF-268 CNS.
The test system of test [16] is SF-295 CNS.
In test [17] the test system is SF-539 CNS.
For test [18], the system named is UACC-257 melanoma.
In test [19] the test system is M14 melanoma.

“And” between values parts separate entries of the source, which are not always exact repeats. Identical values can stand only once. Compounds without any hit were thinned out: in the full panel of roughly 83,000, 20% have a hit.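 Percent growth is the endpoint: 0 to 100 indicates growth inhibition (40 means 60% inhibition), 0 means no net growth, and negative values indicate cell death.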 The source made the active and inactive calls. How the source made its calls: active means growth percent below 10; inactive means the rest.

In the case of `CCOc1ccc(/C=C\C(=O)O)cc1`, the growth in test [1] is 109% (inactive); in [2], 114% (inactive); in test [3], 107% (inactive); in test [4], 109% (inactive); in test [5], 86.9% (inactive); in [6] it was 115% (inactive). The growth is 104% (inactive) in test [7]; 104% (inactive) in [8]; 129% (inactive) in [9]; 111% (inactive) in test [10]; 103% (inactive) in test [11]; 105% (inactive) in test [12]. The growth in [13] was 108% (inactive); in [14], 138% (inactive); in test [15], 115% (inactive); in [16], 103% (inactive); in test [17] it was 110% (inactive); in test [18], 109% (inactive). In test [19], the growth is 110% (inactive).
With `CCC(C)(O)CCC(C)(O)CC` (configuration not stated), the growth was 87.1% (inactive) in test [1]; 108% (inactive) in test [2]; 102% (inactive) in test [3]; 116% (inactive) in test [4]; 104% (inactive) in test [5]; 103% (inactive) in test [6]. Also, the growth was 99.3% (inactive) in [8]; 108% (inactive) in test [9]; 105% (inactive) in [10]; 99.3% (inactive) in test [11]; 93.6% (inactive) in [12]; 109% (inactive) in test [13]. The growth in test [14] is 130% (inactive); in test [15], 99.2% (inactive); in test [16], 102% (inactive); in [17], 103% (inactive); in [18], 106% (inactive); in test [19], 103% (inactive).
Turning to `CC(C)(C)C1=CC(=O)C(C(C)(C)C)=CC1=O`, the growth in [1] was 84.3% (inactive) and 103% (inactive); in [2], 90.3% (inactive) and 102% (inactive); in [3] it was 104% (inactive) and 102% (inactive); in test [4] it was 99.7% (inactive); in test [5], 83.8% (inactive) and 100% (inactive); in test [6], 82.5% (inactive) and 88.9% (inactive). Moreover, the growth in test [7] was 98.5% (inactive) and 91% (inactive); in test [8], 93.3% (inactive) and 105% (inactive); in [9] it was 116% (inactive); in test [10], 120% (inactive) and 98.9% (inactive); in test [11] it was 105% (inactive) and 107% (inactive); in [12], 94.5% (inactive) and 107% (inactive). In addition, the growth in [13] was 107% (inactive) and 109% (inactive); in test [14], 90.2% (inactive) and 105% (inactive); in [15], 108% (inactive) and 94.3% (inactive); in [16], 99.6% (inactive) and 104% (inactive); in [17] it was 87.3% (inactive) and 108% (inactive); in test [18], 90.5% (inactive) and 85% (inactive). Besides, in [19], the growth is 105% (inactive).
With `Nc1ccc(Cl)c(S(=O)(=O)O)c1`, the growth in test [1] is 97% (inactive); in [2], 97.1% (inactive); in [3], 89.2% (inactive); in test [4], 105% (inactive); in [5], 106% (inactive); in test [6], 99.1% (inactive). Also, the growth is 106% (inactive) in test [7]; 104% (inactive) in test [8]; 111% (inactive) in [9]; 105% (inactive) in test [10]; 104% (inactive) in [11]; 112% (inactive) in test [12]. The growth in [13] was 111% (inactive); in [14] it was 95.1% (inactive); in [15], 102% (inactive); in test [16], 112% (inactive); in test [17], 94.3% (inactive); in test [18] it was 98.8% (inactive). Besides, the growth in test [19] was 98.9% (inactive).
As for `Cc1cc(NC(=O)NC(=O)c2ccccc2N(C)C)ccc1Oc1ncc(Br)cn1`, the growth is 19.3% (inactive) and 24.7% (inactive) in [1]; 55.6% (inactive) and 66.4% (inactive) in [2]; 44.4% (inactive) and 66.2% (inactive) in test [3]; 8.31% (active) and 10.8% (inactive) in test [4]; 57.5% (inactive) in test [5]; -22.2% (active) and 15.1% (inactive) in test [6]. In addition, the growth in [7] was 43.9% (inactive) and 33.7% (inactive); in test [8], 27.9% (inactive) and 31.4% (inactive); in test [9] it was 14.2% (inactive); in test [10], -3.51% (active) and 20.7% (inactive); in [11], 0.98% (active) and 20.3% (inactive); in test [12], 24.6% (inactive) and 55.2% (inactive). The growth was 9.21% (active) and 34.1% (inactive) in test [13]; 30.2% (inactive) and -1.61% (active) in test [14]; 44.8% (inactive) and 63.6% (inactive) in [15]; 35.1% (inactive) and 36.1% (inactive) in test [16]; -8.43% (active) and -14.3% (active) in [17]; 26% (inactive) and 73.5% (inactive) in test [18]. Besides, the growth in test [19] is 22.8% (inactive) and 17.1% (inactive).
On to `CC(O)CCNC(c1ccccc1)C(O)c1ccccc1` (configuration not stated), for which the growth is 105% (inactive) in [1]; 111% (inactive) in test [2]; 112% (inactive) in [3]; 106% (inactive) in test [4]; 86% (inactive) in test [5]; 89.8% (inactive) in [6]. Further, the growth is 97.9% (inactive) in [8]; 117% (inactive) in test [9]; 131% (inactive) in test [10]; 101% (inactive) in test [11]; 123% (inactive) in test [12]; 104% (inactive) in test [13]. Further, the growth was 115% (inactive) in test [14]; 111% (inactive) in [15]; 102% (inactive) in [16]; 115% (inactive) in [17]; 108% (inactive) in [18]; 104% (inactive) in test [19].
